The source of these data is the supplement of paper PMC9262897, “Low-cost anti-mycobacterial drug discovery using engineered E. coli” (Nature Communications, 2022).

SMILES strings stand for the structures. Counter-ions that a name gives are not always drawn. ± gives the standard deviation of the averaged measurements.

The test system of the first assay is E. coli TESEC Mtb DapB. Put plainly: growth (OD600 after 10 h); higher = more growth (less inhibition). The settings on record: arabinose induction (level): High; compound 0.1 mM; raw OD600 reference: median of DMSO wells […], cell-free background 0.041. On the procedure:
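TESEC E. coli strains in which the native enzyme is deleted and replaced by arabinose-inducible Mtb Asd, DapB, CysH or TrpD, each grown in its selective medium. Strains were screened against the Prestwick library at 0.1 mM and 1% DMSO in 384-well format at low and high arabinose induction. Growth is read as OD600 after 10 h in triplicate.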
For `CCCCC1=NC2(CCCC2)C(=O)N1Cc1ccc(-c2ccccc2-c2nnn[nH]2)cc1` [Irbesartan], the growth turned out to be 0.204 ± 0.014.
Compound `CN1CCC(=C2c3ccccc3Sc3ccccc32)CC1` [Pimethixene maleate] returned a growth of 0.15 ± 0.011.
`O=C(NC(Cc1cc(=O)[nH]c2ccccc12)C(=O)O)c1ccc(Cl)cc1` (stereo not given) [Rebamipide] gave a growth of 0.221 ± 0.0038.
Take `CC(C)NCC(O)c1ccc(O)c(O)c1` (single isomer, unassigned; (-)) [(-)-Isoproterenol hydrochloride]: the growth amounted to 0.191 ± 0.014.
As to `COCC(=O)Nc1c(I)c(C(=O)NCC(O)CO)c(I)c(C(=O)N(C)CC(O)CO)c1I` (stereo not given) [Iopromide], the growth is 0.213 ± 0.022.
As to `CN(C/C=C/C#CC(C)(C)C)Cc1cccc2ccccc12` [Terbinafine], the growth amounted to 0.182 ± 0.047.
On to `CNCC[C@@H](Oc1cccc2ccccc12)c1cccs1` [(R)-Duloxetine hydrochloride], for which the growth was 0.0757 ± 0.0014.
The compound `Cc1[nH]c(=O)c(C#N)cc1-c1ccncc1` [Milrinone] came in with a growth of 0.212 ± 0.0044.
The compound `CC(=O)OCC(CCn1cnc2cnc(N)nc21)COC(C)=O` [Famciclovir] gave a growth of 0.179 ± 0.0051.
Still for that read-out and setting: then `O=C1Nc2ccc(Cl)cc2[C@@](C#CC2CC2)(C(F)(F)F)O1` [Efavirenz], with 0.0481 ± 0.00017; and `Cc1cc(C(C)(C)C)c(O)c(C)c1CC1=NCCN1` [Oxymetazoline hydrochloride], with 0.202 ± 0.016; and `Cc1nc(=O)c2cc(CN(C)c3ccc(C(=O)N[C@@H](CCC(=O)O)C(=O)O)s3)ccc2[nH]1` [Raltitrexed], with 0.188 ± 0.015.
As for `Nc1nc(/C(=C/CC(=O)O)C(=O)N[C@@H]2C(=O)N3C(C(=O)O)=CCS[C@H]23)cs1` [Ceftibuten], the growth turned out to be 0.188 ± 0.021.
Turning to `O=c1[nH]cnc2c1ncn2[C@H]1CC[C@@H](CO)O1` [Didanosine], the growth is 0.18 ± 0.011.
Consider `CC=CC(=O)N(CC)c1ccccc1C` [Crotamiton], for which the growth is 0.236 ± 0.053.
With `Clc1ccc(CCC(Cn2ccnc2)Sc2c(Cl)cccc2Cl)cc1` (stereo not given) [Butoconazole nitrate], the growth worked out at 0.0705 ± 0.0052.
Consider `CCc1c(C)[nH]c2c1C(=O)C(CN1CCOCC1)CC2` (stereo not given) [Molindone hydrochloride], for which the growth stood at 0.189 ± 0.0083.
Same read-out and setting: then `CNCCC=C1c2ccccc2C=Cc2ccccc21` [Norcyclobenzaprine], with 0.186 ± 0.009; and `CC(C)[C@H]1CC[C@H](C(=O)N[C@H](Cc2ccccc2)C(=O)O)CC1` [Nateglinide], with 0.1583 ± 0.001; and `CC1=C(C(=O)O)N2C(=O)[C@@H](NC(=O)[C@H](N)c3ccc(O)cc3)[C@H]2SC1` [Cefadroxil], with 0.192 ± 0.0046.

The assay is the same for the next values; noted with them: arabinose induction (level): Low; compound 0.1 mM; raw OD600 reference: median of DMSO wells 0.227, cell-free background 0.041.
With `CCCCC1=NC2(CCCC2)C(=O)N1Cc1ccc(-c2ccccc2-c2nnn[nH]2)cc1` [Irbesartan], the growth was 0.263 ± 0.048.
Consider `CN1CCC(=C2c3ccccc3Sc3ccccc32)CC1` [Pimethixene maleate], for which the growth was 0.223 ± 0.069.
`O=C(NC(Cc1cc(=O)[nH]c2ccccc12)C(=O)O)c1ccc(Cl)cc1` (stereo not given) [Rebamipide] returned a growth of 0.244 ± 0.011.
Turning to `CC(C)NCC(O)c1ccc(O)c(O)c1` (single isomer, unassigned; (-)) [(-)-Isoproterenol hydrochloride], the growth was 0.23 ± 0.035.
In turn, `COCC(=O)Nc1c(I)c(C(=O)NCC(O)CO)c(I)c(C(=O)N(C)CC(O)CO)c1I` (stereo not given) [Iopromide] returned a growth of 0.257 ± 0.043.
For `CN(C/C=C/C#CC(C)(C)C)Cc1cccc2ccccc12` [Terbinafine], the growth came to 0.218 ± 0.03.
`CNCC[C@@H](Oc1cccc2ccccc12)c1cccs1` [(R)-Duloxetine hydrochloride] showed a growth of 0.0799 ± 0.007.
Compound `Cc1[nH]c(=O)c(C#N)cc1-c1ccncc1` [Milrinone] gave a growth of 0.236 ± 0.014.
Compound `CC(=O)OCC(CCn1cnc2cnc(N)nc21)COC(C)=O` [Famciclovir] registered a growth of 0.199 ± 0.031.
Same read-out and setting: then `O=C1Nc2ccc(Cl)cc2[C@@](C#CC2CC2)(C(F)(F)F)O1` [Efavirenz], with 0.048 ± 0.00069; and `Cc1cc(C(C)(C)C)c(O)c(C)c1CC1=NCCN1` [Oxymetazoline hydrochloride], with 0.251 ± 0.028.
Turning to `Cc1nc(=O)c2cc(CN(C)c3ccc(C(=O)N[C@@H](CCC(=O)O)C(=O)O)s3)ccc2[nH]1` [Raltitrexed], the growth was 0.198 ± 0.029.
For `Nc1nc(/C(=C/CC(=O)O)C(=O)N[C@@H]2C(=O)N3C(C(=O)O)=CCS[C@H]23)cs1` [Ceftibuten], the growth came out at 0.231 ± 0.034.
Consider `O=c1[nH]cnc2c1ncn2[C@H]1CC[C@@H](CO)O1` [Didanosine], for which the growth is 0.196 ± 0.048.
As to `CC=CC(=O)N(CC)c1ccccc1C` [Crotamiton], the growth was found to be 0.235 ± 0.03.
As to `Clc1ccc(CCC(Cn2ccnc2)Sc2c(Cl)cccc2Cl)cc1` (stereo not given) [Butoconazole nitrate], the growth was determined as 0.0712 ± 0.0093.
For the compound `CCc1c(C)[nH]c2c1C(=O)C(CN1CCOCC1)CC2` (stereo not given) [Molindone hydrochloride], the growth came out at 0.25 ± 0.025.
On the same count and under the same terms, then `CNCCC=C1c2ccccc2C=Cc2ccccc21` [Norcyclobenzaprine], with 0.21 ± 0.0089.
For the compound `CC(C)[C@H]1CC[C@H](C(=O)N[C@H](Cc2ccccc2)C(=O)O)CC1` [Nateglinide], the growth amounted to 0.217 ± 0.06.
Same read-out and setting: then `CC1=C(C(=O)O)N2C(=O)[C@@H](NC(=O)[C@H](N)c3ccc(O)cc3)[C@H]2SC1` [Cefadroxil], with 0.222 ± 0.011.
